Source: the supplement of paper PMC11732987, “Enantioselective OTUD7B fragment discovery through chemoproteomics screening and high-throughput optimisation” (Communications Chemistry, 2025)

Experiments:
Experiment in all cases: log2 ratio of Biotin-Ahx-Ub-VS probe labelling (fragment/DMSO); higher = less target engagement (more negative = stronger competition), active = hit call of the paper (q ≤ 0.05, log2 ratio ≤ -1)
Conditions in all cases: compound concentration: 200 uM; treatment time: 3 h
USP19 = target: T1, USP19 (UniProt O94966)
T1 sequence (whole entry): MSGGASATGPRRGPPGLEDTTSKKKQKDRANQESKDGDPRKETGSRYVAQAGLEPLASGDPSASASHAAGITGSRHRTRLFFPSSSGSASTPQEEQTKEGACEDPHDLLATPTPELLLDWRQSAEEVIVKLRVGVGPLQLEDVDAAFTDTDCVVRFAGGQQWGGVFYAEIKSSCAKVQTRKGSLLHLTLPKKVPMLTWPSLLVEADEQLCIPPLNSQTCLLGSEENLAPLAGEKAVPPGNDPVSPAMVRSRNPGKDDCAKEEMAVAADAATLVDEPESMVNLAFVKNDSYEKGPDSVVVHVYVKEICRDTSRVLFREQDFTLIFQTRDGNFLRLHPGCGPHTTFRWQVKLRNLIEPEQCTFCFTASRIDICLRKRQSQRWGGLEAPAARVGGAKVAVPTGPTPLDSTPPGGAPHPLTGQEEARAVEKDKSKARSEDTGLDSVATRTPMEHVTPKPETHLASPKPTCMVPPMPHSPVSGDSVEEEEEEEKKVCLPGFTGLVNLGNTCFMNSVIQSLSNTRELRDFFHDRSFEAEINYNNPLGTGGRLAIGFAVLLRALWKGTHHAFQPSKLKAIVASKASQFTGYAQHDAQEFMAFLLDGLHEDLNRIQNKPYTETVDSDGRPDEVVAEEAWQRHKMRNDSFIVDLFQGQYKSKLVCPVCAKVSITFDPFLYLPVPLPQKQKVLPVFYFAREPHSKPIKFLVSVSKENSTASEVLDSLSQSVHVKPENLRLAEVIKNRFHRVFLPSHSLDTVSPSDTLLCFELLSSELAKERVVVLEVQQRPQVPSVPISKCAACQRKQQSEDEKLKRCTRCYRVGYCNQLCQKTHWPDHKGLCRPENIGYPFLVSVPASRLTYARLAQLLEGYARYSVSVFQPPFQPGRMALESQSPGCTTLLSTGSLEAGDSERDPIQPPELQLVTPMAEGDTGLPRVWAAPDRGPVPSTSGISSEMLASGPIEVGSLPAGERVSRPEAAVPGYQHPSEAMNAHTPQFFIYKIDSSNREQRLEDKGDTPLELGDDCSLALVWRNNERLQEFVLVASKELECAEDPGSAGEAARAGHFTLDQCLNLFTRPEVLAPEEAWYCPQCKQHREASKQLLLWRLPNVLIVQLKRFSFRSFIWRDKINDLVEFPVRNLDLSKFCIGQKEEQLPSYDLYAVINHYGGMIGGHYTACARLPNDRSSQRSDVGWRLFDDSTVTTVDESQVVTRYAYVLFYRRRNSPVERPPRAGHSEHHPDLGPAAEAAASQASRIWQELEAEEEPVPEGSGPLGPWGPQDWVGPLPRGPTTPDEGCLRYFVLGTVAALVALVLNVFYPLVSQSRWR
How it was run: (§1)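 Labelled DUBs were enriched with NeutrAvidin, digested with LysC and trypsin, and run by diaPASEF LC-MS/MS. The labelling used Biotin-Ahx-Ub-VS at 0.5 µM final for 1 h on HEK293T lysate (495 µg per sample) previously treated in triplicate with fragment at 200 µM or vehicle for 3 h. Values are average log2 fragment/vehicle ratios by unpaired t-test on global-median-normalised Spectronaut quantities of proteins with ≥2 unique peptides.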

USP22 = target: T2, USP22 (UniProt Q9UPT9)
T2 sequence (whole entry): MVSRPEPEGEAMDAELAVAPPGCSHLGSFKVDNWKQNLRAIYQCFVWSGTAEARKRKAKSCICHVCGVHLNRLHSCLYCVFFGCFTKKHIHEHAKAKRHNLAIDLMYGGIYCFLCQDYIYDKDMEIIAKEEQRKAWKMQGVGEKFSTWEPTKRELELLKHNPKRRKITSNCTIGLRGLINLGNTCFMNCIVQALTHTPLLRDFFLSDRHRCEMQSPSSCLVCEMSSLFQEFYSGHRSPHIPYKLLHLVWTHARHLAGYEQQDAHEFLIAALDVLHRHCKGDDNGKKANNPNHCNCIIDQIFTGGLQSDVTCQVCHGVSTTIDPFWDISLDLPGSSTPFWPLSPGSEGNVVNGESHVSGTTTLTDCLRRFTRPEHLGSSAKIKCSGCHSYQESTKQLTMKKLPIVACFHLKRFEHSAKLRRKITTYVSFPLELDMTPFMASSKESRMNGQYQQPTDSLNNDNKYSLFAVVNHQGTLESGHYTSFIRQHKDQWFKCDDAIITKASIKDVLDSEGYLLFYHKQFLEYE
How it was run: as §1

USP24 = USP24 (UniProt Q9UPU5)
How it was run: as §1

USP25 = target: T3, USP25 (UniProt Q9UHP3)
T3 sequence (whole entry): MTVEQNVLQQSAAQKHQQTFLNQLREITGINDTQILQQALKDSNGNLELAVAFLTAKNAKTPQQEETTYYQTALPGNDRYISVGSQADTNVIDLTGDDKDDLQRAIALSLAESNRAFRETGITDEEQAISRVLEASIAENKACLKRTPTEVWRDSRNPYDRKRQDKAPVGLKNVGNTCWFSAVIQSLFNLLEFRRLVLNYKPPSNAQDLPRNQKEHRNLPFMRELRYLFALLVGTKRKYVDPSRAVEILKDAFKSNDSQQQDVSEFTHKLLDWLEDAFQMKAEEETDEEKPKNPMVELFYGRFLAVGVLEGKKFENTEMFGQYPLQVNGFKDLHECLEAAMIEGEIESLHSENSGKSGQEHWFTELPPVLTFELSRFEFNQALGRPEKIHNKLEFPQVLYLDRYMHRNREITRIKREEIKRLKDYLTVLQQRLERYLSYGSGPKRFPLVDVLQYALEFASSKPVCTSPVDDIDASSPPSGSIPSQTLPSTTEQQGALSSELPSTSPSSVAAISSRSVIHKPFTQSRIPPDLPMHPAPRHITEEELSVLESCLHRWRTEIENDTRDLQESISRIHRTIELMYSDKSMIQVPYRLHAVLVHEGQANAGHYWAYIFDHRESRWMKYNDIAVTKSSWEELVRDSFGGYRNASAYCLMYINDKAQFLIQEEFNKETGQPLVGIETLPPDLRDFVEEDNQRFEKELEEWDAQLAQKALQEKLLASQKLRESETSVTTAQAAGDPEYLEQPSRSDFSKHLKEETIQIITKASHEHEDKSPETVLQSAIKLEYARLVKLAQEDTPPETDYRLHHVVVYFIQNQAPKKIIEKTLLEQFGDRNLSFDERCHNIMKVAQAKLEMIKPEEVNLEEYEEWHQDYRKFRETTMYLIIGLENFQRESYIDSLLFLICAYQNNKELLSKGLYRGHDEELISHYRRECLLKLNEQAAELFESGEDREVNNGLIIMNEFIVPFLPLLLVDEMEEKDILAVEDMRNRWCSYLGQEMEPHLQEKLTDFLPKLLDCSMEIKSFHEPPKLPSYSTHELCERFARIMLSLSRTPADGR
How it was run: as §1

USP28 = target: T4, USP28 (UniProt Q96RU2)
T4 sequence (whole entry): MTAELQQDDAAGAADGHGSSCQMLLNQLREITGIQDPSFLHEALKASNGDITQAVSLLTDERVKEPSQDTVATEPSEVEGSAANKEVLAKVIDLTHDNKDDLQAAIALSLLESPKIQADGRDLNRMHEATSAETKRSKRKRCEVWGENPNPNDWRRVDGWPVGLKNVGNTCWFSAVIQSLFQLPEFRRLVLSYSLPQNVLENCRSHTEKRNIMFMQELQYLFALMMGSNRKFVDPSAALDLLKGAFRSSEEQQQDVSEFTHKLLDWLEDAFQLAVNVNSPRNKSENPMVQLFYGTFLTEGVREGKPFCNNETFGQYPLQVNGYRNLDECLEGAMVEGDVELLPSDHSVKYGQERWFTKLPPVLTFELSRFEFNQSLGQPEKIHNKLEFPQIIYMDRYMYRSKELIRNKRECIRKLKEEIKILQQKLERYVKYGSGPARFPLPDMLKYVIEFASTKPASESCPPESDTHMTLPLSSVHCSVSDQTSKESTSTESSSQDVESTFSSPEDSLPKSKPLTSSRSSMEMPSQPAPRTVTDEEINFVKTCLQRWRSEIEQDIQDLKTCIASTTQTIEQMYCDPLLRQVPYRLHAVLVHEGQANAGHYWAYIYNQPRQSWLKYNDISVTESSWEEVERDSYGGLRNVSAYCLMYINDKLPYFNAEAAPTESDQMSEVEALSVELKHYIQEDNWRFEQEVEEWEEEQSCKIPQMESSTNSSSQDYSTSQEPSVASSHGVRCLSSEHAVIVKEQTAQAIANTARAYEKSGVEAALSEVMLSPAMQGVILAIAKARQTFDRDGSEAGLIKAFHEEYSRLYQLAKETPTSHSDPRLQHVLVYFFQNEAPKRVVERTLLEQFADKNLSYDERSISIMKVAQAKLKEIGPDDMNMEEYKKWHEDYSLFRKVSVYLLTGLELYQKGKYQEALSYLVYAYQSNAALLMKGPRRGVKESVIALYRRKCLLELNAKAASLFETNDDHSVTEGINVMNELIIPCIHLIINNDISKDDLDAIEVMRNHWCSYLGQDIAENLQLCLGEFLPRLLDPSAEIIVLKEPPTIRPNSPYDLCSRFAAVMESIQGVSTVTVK
How it was run: as §1

Measured: log2 ratio of Biotin-Ahx-Ub-VS probe labelling

Sequence of USP24 (Q9UPU5 whole entry): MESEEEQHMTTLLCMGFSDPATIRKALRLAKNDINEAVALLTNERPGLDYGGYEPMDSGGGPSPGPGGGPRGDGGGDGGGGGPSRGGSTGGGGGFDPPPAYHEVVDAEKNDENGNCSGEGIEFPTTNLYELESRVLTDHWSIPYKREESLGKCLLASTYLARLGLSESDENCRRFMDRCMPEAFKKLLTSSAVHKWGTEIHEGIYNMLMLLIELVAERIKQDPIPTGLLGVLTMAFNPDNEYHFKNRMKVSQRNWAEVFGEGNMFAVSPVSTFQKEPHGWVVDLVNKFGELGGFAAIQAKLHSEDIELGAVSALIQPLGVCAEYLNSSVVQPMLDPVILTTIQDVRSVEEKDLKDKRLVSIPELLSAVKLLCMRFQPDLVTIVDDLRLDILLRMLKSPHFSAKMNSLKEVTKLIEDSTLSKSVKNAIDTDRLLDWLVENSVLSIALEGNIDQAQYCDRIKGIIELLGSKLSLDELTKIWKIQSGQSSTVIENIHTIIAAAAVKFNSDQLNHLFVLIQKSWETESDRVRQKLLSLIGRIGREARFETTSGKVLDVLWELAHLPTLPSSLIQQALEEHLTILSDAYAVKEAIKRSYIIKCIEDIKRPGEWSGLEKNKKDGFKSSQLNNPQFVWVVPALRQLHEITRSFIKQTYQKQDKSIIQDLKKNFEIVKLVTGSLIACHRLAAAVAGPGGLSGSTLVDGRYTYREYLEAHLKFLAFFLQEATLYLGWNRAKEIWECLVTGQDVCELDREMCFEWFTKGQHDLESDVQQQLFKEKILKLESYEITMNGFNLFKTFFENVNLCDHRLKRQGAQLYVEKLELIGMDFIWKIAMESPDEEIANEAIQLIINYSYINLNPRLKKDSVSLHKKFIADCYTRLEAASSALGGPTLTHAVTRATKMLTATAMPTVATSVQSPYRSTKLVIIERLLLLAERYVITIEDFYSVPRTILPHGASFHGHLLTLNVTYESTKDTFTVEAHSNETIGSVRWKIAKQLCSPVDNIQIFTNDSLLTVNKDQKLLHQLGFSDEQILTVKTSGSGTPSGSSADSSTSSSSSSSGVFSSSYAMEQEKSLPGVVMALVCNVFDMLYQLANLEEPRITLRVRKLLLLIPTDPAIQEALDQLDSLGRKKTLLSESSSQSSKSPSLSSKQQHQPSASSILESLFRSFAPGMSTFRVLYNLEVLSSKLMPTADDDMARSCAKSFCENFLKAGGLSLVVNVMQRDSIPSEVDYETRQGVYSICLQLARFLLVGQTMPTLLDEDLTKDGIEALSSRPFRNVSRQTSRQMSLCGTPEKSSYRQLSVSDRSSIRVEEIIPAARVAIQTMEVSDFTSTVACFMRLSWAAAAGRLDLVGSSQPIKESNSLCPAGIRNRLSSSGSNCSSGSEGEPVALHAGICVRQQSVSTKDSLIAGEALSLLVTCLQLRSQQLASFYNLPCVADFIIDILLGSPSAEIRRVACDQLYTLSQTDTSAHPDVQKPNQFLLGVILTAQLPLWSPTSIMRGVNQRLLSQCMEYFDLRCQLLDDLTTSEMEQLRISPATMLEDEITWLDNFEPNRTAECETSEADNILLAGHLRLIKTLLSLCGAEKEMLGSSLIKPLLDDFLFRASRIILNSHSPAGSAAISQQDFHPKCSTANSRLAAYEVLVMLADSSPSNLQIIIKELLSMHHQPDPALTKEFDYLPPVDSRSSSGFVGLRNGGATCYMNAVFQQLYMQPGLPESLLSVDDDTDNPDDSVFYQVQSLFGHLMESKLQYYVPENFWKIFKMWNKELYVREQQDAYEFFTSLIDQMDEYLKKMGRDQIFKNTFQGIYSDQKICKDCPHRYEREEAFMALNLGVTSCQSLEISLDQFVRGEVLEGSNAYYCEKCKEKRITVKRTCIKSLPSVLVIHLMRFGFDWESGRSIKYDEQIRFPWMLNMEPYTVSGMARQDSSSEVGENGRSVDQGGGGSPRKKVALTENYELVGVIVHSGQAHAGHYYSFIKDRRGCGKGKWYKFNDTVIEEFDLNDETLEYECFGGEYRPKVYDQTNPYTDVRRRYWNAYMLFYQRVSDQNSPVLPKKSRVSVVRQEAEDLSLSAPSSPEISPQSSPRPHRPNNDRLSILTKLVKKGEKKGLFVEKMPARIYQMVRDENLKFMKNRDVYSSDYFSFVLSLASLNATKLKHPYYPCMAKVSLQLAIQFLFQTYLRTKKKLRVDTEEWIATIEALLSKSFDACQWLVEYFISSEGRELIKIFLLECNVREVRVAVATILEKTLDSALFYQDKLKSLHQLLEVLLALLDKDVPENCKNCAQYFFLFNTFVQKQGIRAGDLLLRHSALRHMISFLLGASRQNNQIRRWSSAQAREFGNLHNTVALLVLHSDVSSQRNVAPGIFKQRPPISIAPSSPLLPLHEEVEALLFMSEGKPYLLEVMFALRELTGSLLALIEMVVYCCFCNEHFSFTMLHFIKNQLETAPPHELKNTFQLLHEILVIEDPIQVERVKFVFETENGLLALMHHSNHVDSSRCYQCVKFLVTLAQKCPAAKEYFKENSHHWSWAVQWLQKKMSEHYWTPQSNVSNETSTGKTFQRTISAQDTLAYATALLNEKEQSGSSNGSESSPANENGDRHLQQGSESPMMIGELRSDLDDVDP

O=C(CCl)NC1(c2ccc3c(c2)OCCO3)CCCC1
inactive: USP19 -0.103 | USP22 0.0133 | USP24 -0.451 | USP25 -0.337 | USP28 -0.402
